# Experimental data taken from PubChem BioAssay AID588689 (Southern Research Specialized Biocontainment Screening …, 2011).
# Hit rate of the full screen: of about 340,000 compounds, about 1,000 (0.29%) were called active. Rule as the data show it: inconclusive = inhibition above about 29% without an active follow-up result; inactive = below that. These entries were drawn from the full list. Entries with a potency or affinity are not part of this list.
# Target: Genome polyprotein (Dengue virus type 2 (strain 16681-PDK53)) (UniProt P29991)
# Experiment: Dengue-2 NS5 methyltransferase inhibitors, primary screen, biochemical, confirmation dose response (AID 588689)
# Details: Dengue-2 NS5 methyltransferase capping enzyme assay, at 25 µM, stronger effect = higher value
Structure (SMILES),inhibition,inhibition (measured here: pilot screen replicate inhibition) [%]
CCOC(=O)C1CCN(C(=O)C2CCN(S(=O)(=O)c3ccc4c(c3)CC(C)N4C(C)=O)CC2)CC1 (centres undefined),2.72% (inactive),
O=C(C1CCN(Cc2ccc(Cl)cc2)CC1)N1CCN(C(c2ccccc2)c2ccccc2)CC1,-2.91% (inactive),
O=C(O)c1ccc2c(c1)C(=O)N(c1ccc(Nc3ccccc3)cc1)C2=O,7.94% (inactive),
O=C(O)c1ccc2c(c1)C(=O)N(c1cccc(C(=O)/C=C/c3ccccc3)c1)C2=O,-7.15% (inactive),
O=C(c1ccccc1)c1ccccc1C(=O)c1ccccc1,1.31% (inactive),
O=C(c1ccccc1)c1ccccc1,-1.45% (inactive),
Cc1ccc(CN2[C@@H]3c4ccccc4C[C@@H]3OCCS2(=O)=O)cc1,-4.81% (inactive),
O=C(NCCc1ccccc1)c1cnc2ccccn2c1=O,1.36% (inactive),
O=C1c2ccccc2-c2cccnc21,-0.66% (inactive),
COc1cc(CCNC2=CC(=O)c3ncccc3C2=O)ccc1O,-6.94% (inactive),
COC(=O)CC1=NN(c2ccc(OC)cc2)C(=O)/C1=C\c1ccc(Cl)cc1,-4.74% (inactive),
COc1ccc(C2=NN(c3ccccc3)C(=O)/C2=C\c2ccc(O)c(OC)c2)cc1,8.85% (inactive),
COc1ccc(/C=C2/C(=O)N(c3cccc(F)c3)N=C2C)c(OC)c1,16.7% (inactive),
CCOC(=O)CC1=NN(c2ccccc2)C(=O)/C1=C\c1ccc(N(C)C)cc1,13.3% (inactive),
O=C(CN1C(=O)c2ccccc2C1=O)OCC(=O)c1ccc(F)cc1,5.07% (inactive),
COc1cc(C(=O)NCC(c2ccco2)N2CCOCC2)cc(OC)c1OC (centres undefined),-3.67% (inactive),
CCOc1ccc(CCN2C(=S)N([C@@H](CC(C)C)CN3CCCC3CN3C(=S)NC[C@@H]3CC(C)C)C[C@@H]2Cc2ccccc2)cc1 (some centres undefined),0.65% (inactive),
O=C(c1ccc(NC(=S)Nc2ccc(Cl)c(Cl)c2)cc1)N1CCCC1,-10.3% (inactive),
COc1cccc2cc(C(=O)CS(=O)(=O)c3ccc(C)cc3)c(=O)oc12,10.9% (inactive),
Cc1ccc(S(=O)(=O)CC(=O)c2cc3cccc(C)c3oc2=O)cc1,5.44% (inactive),

Structure (SMILES),inhibition,inhibition (measured here: pilot screen replicate inhibition) [%]
COCCCNC(=O)/C=C/c1c(Cl)cccc1Cl,-0.74% (inactive),
Cc1cc(N2C(=O)C(O)=C(C(=O)c3ccco3)C2c2cccc(Cl)c2)no1 (centres undefined),-4.65% (inactive),
Cc1cc(N2C(=O)C(O)=C(C(=O)c3ccco3)C2c2cccc(O)c2)no1 (centres undefined),-4.44% (inactive),
Cc1cc(N2C(=O)C(O)=C(C(=O)c3ccc(C)o3)C2c2cccc(Cl)c2)no1 (centres undefined),10.9% (inactive),
CCOc1ccc(C2C(C(=O)c3ccc(C)o3)=C(O)C(=O)N2c2cc(C)on2)cc1OC (centres undefined),4.09% (inactive),
COC(=O)c1ccc(C2C(C(=O)c3ccc(C)o3)=C(O)C(=O)N2c2cc(C)on2)cc1 (centres undefined),-3.53% (inactive),
COc1cccc(C2C(C(=O)c3ccc(C)o3)=C(O)C(=O)N2c2cc(C)on2)c1 (centres undefined),-1.77% (inactive),
O=C(NCN1CCN(c2ccccn2)CC1)c1cnccn1,-4.12% (inactive),
O=C(Nc1cccc([N+](=O)[O-])c1)c1cc(S(=O)(=O)Nc2ccccn2)ccc1Cl,0.65% (inactive),
O=C(COC(=O)CSc1ccc([N+](=O)[O-])cc1)NCC1CCCO1 (centres undefined),5.91% (inactive),
Cc1ccc2c(c1)c1ccc3c(c1n2C)C(=O)C=CC3=O,47.6% (inactive),
COc1ccc2c(c1)c1ccc3c(c1n2C)C(=O)C=CC3=O,5.87% (inactive),
Cc1cc(=O)n(C)c2ccccc12,-7.77% (inactive),
Cc1ccc(C)c2c1c1ccccc1n2C,0.78% (inactive),
CCC(C)NC(=O)CCSCCC(=O)NC(C)CC (centres undefined),-4.42% (inactive),
CCCC(C)C(=O)Nc1ccc(S(N)(=O)=O)cc1 (centres undefined),-3.64% (inactive),
CCOC(=O)C1CCCN(S(=O)(=O)NC[C@H]2O[C@@H](n3cnc4c(N)ncnc43)[C@H](O)[C@@H]2O)C1 (some centres undefined),-8.6% (inactive),-4.29
Fc1cnc(N2CCc3ccccc32)nc1N1CCc2ccccc21,-0.68% (inactive),
O=C(O)c1ccc2c(c1)C(=O)N(N1C(=O)c3ccccc3C1=O)C2=O,5.13% (inactive),
Cc1ccc(C(=O)O)cc1-c1ccc(C=C2C(=O)c3ccccc3C2=O)o1,-0.73% (inactive),

Structure (SMILES),inhibition,inhibition (measured here: pilot screen replicate inhibition) [%]
Cc1ccc(C=C2C(=O)c3ccccc3C2=O)o1,1.92% (inactive),
O=C1C(=Cc2ccco2)C(=O)c2ccccc21,-4.01% (inactive),
Cc1cc(C(=O)O)ccc1-n1c(C)cc(C=C2C(=O)c3ccccc3C2=O)c1C,-19.9% (inactive),
O=C(O)c1ccc2c(c1)C(=O)N(Cc1ccco1)C2=O,5.56% (inactive),
COc1cc(COC(=O)c2cnc(C)cn2)c(OC)cc1Br,7.48% (inactive),
Cc1cc(Br)ccc1SCC(=O)OCC(=O)NCc1ccco1,13.5% (inactive),
COC(=O)CCC(=O)COc1ccccc1C#N,-1.61% (inactive),
O=S(=O)(O)c1cc(O)c(N=Nc2ccc(O)cc2O)c2ccccc12,22.4% (inactive),
Oc1ccc(N=Nc2ccc(Br)cc2)c(O)c1,7.83% (inactive),
CCOc1ccc(-n2c(=S)sc3c(=O)n(-c4ccccc4)c(SCC(=O)O)nc32)cc1,-5.28% (inactive),
CCOC(=O)CSc1nc2c(sc(=S)n2-c2ccc(OCC)cc2)c(=O)[nH]1,0% (inactive),
CC(C)N1C(=O)C(=O)N(CC(=O)N2c3ccccc3NC(=O)CC2C)C1=O (centres undefined),4.36% (inactive),
COCC(C)NC(=O)c1cc(-c2ccccc2OC)on1 (centres undefined),-5.61% (inactive),
CCOC(=O)C1=CN2CCC[C@H]2CC1=O,-9.17% (inactive),
CCOC(=O)C1=CN2CCCC[C@@H]2CC1=O,-4.81% (inactive),
Cc1ccc(S(=O)(=O)NCCC(=O)N2CCC(Cc3ccccc3)CC2)cc1,-2.89% (inactive),
CCN(CC(=O)Nc1ccccc1C(F)(F)F)C(=O)c1ccc2c(c1)NC(=O)C(C)S2 (centres undefined),-4.95% (inactive),
NC(=O)C1CCN(C(=O)c2ccc3c(=O)n(Cc4ccco4)c(SCc4ccc([N+](=O)[O-])cc4)nc3c2)CC1,12.3% (inactive),
